Measurements taken from PubChem BioAssay AID1159580 (chemical genetic matrix, 2015).
In all, about 5,500 compounds went through this assay and about 2,000 (36%) were called active. Another 18% or so got no clear call; they are omitted. Cut-off read from the data, not from the text of the source: active = normalized growth mostly below about 0.91 (no sharp cut-off); inconclusive = no clear call, values can overlap the other calls; inactive = mostly above about 0.92. The list shows a part of the results.

Assay: chemical genetic growth profiling, strain panel (AID 1159580);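 note: tested at 20 µM; growth read once vehicle control cultures reached saturation at 30 °C; 1 = growth at the plate median or of vehicle wells; lower values mean less growth of the strain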
Conditions: S. cerevisiae deletion strains, growth OD

Measured: normalized growth

O=C(O)[C@H]1/C(=C/CO)O[C@@H]2CC(=O)N21
inactive: locus YAL021C, strain ccr4, active compounds read low 0.992 | locus YAL026C, strain drs2, active compounds read low 0.991 | locus YAL030W, strain snc1, active compounds read low 0.992 | locus YBL061C, strain skt5, active compounds read low 0.955 | locus YBR009C, strain hhf1, active compounds read low 1.01 | locus YBR023C, strain chs3, active compounds read low 0.978 | locus YBR171W, strain sec66, active compounds read low 0.983 | locus YBR231C, strain swc5, active compounds read low 1.02 | locus YBR279W, strain paf1, active compounds read low 0.976 | locus YCL011C, strain gbp2, active compounds read low 1.02 | locus YCL016C, strain dcc1, active compounds read low 0.972 | locus YCL069W, strain vba3, active compounds read low 0.986 | locus YCR088W, strain abp1, active compounds read low 0.986 | locus YDL005C, strain med2, active compounds read low 0.971 | locus YDL040C, strain nat1, active compounds read low 0.982 | locus YDR001C, strain nth1, active compounds read low 0.981 | locus YDR069C, strain doa4, active compounds read low 1.01 | locus YDR137W, strain rgp1, active compounds read low 0.982 | locus YDR159W, strain sac3, active compounds read low 0.97 | locus YDR195W, strain ref2 0.96 | locus YDR297W, strain sur2, active compounds read low 1 | locus YDR334W, strain swr1, active compounds read low 0.988 | locus YDR335W, strain msn5, active compounds read low 0.976 | locus YDR392W, strain spt3, active compounds read low 0.883 | locus YEL003W, strain gim4, active compounds read low 1 | locus YEL037C, strain rad23, active compounds read low 0.985 | locus YEL061C, strain CIN8 (second series), active compounds read low 0.986 | locus YER015W, strain faa2, active compounds read low 0.996 | locus YER016W, strain bim1, active compounds read low 0.957 | locus YER111C, strain swi4, active compounds read low 0.973 | locus YER155C, strain BEM2 (second series), active compounds read low 0.999 | locus YFR010W, strain ubp6, active compounds read low 1.02 | locus YGL167C, strain pmr1, active compounds read low 0.986 | locus YGL173C, strain kem1, active compounds read low 0.997 | locus YGL227W, strain vid30, active compounds read low 0.971 | locus YGL240W, strain doc1, active compounds read low 1.01 | locus YGL253W, strain hxk2, active compounds read low 0.959 | locus YHR013C, strain ard1, active compounds read low 0.957 | locus YHR027C, strain rpn1, active compounds read low 0.992 | locus YHR030C, strain SLT2, active compounds read low 0.964 | locus YHR079C, strain IRE1, active compounds read low 0.959 | locus YHR142W, strain chs7, active compounds read low 0.959 | locus YJL092W, strain hpr5, active compounds read low 0.999 | locus YJL095W, strain BCK1 (second series), active compounds read low 1 | locus YJL095W, strain BCK1, active compounds read low 0.991 | locus YJL115W, strain asf1, active compounds read low 0.983 | locus YJL129C, strain trk1, active compounds read low 0.941 | locus YJL154C, strain vps35, active compounds read low 0.982 | locus YJL164C, strain tpk1, active compounds read low 0.993 | locus YJL166W, strain qcr8, active compounds read low 1.03 | locus YJL187C, strain SWE1, active compounds read low 0.995 | locus YJR066W, strain TOR1, active compounds read low 0.936 | locus YKL160W, strain elf1, active compounds read low 0.955 | locus YKR026C, strain gcn3, active compounds read low 0.99 | locus YKR091W, strain srl3, active compounds read low 0.986 | locus YLL001W, strain dnm1, active compounds read low 0.984 | locus YLL026W, active compounds read low 0.987 | locus YLL041C, strain sdh2, active compounds read low 1.02 | locus YLR027C, strain aat2, active compounds read low 1 | locus YLR113W, strain HOG1, active compounds read low 0.974 | locus YLR221C, strain rsa3, active compounds read low 1.01 | locus YLR258W, strain gsy2, active compounds read low 1 | locus YLR262C, strain YPT6 (second series), active compounds read low 1.02 | locus YLR320W, strain mms22, active compounds read low 1.01 | locus YLR342W, strain FKS1, active compounds read low 0.965 | locus YLR357W, strain rsc2, active compounds read low 0.931 | locus YLR370C, strain arc18, active compounds read low 0.972 | locus YLR384C, strain iki3, active compounds read low 0.98 | locus YML120C, strain ndi1, active compounds read low 0.997 | locus YMR058W, strain fet3, active compounds read low 0.993 | locus YMR125W, strain sto1, active compounds read low 0.954 | locus YMR129W, active compounds read low 0.981 | locus YMR205C, strain PFK2, active compounds read low 0.99 | locus YMR231W, strain pep5, active compounds read low 0.983 | locus YNL071W, strain lat1, active compounds read low 0.996 | locus YNL183C, strain NPR1, active compounds read low 0.952 | locus YNL209W, strain ssb2, active compounds read low 0.98 | locus YNL248C, strain rpa49, active compounds read low 0.935 | locus YNL322C, strain KRE1 (second series), active compounds read low 0.973 | locus YNR049C, strain mso1, active compounds read low 0.972 | locus YOR001W, strain rrp6, active compounds read low 1.03 | locus YOR070C, strain gyp1, active compounds read low 0.994 | locus YOR080W, strain dia2, active compounds read low 0.988 | locus YOR083W, strain WHI5, active compounds read low 0.909 | locus YOR106W, strain vam3, active compounds read low 0.952 | locus YOR231W, strain MKK1, active compounds read low 0.987 | locus YOR265W, strain rbl2, active compounds read low 0.993 | locus YOR270C, strain vph1, active compounds read low 1 | locus YOR290C, strain snf2, active compounds read low 0.986 | locus YPL051W, strain arl3, active compounds read low 0.979 | locus YPL078C, strain atp4, active compounds read low 0.967 | locus YPL106C, strain sse1, active compounds read low 0.979 | locus YPL240C, strain hsp82, active compounds read low 1.01 | locus YPL256C, strain CLN2, active compounds read low 0.959
